# This excerpt belongs to a sample that is enriched for hits.
# DAT uptake mod = human DAT dopamine uptake with cocaine, either direction; 1.3% of 110,000 active; LLC-PK1 hDAT cells, [14C]-dopamine uptake with cocaine IC80; actives deviate in either direction; AID 449768; Q01959; B-score at 10 µM;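 active = Z score or B-score, a plate-position-corrected score, falls beyond the plate's 99.7% confidence bounds, in either direction; inactive = both scores lie inside the 99.7% bounds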
# Target sequence (Q01959 whole entry, looked up): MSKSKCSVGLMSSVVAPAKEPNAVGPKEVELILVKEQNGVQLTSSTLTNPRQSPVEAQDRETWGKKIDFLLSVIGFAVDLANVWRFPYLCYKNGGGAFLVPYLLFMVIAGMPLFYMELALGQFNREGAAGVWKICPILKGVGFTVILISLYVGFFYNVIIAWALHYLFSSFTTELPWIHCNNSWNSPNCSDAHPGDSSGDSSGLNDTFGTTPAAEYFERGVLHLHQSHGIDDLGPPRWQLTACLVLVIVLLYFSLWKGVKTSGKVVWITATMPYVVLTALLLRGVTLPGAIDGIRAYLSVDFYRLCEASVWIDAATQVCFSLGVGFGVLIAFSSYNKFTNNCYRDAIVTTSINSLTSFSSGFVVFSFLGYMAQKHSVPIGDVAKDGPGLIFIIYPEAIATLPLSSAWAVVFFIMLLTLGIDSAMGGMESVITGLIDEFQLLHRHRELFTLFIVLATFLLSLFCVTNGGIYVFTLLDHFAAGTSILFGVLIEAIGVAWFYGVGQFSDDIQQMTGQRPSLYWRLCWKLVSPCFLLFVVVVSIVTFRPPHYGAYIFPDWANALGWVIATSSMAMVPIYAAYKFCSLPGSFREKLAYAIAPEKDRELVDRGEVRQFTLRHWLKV
# CD11b adhes enh = CD11b/CD18-fibrinogen binding enhancement. P05107+P11215. K562 CD11b/CD18 adhesion to fibrinogen, ATPlite luminescence. activation, % at 10 µM. 0.07% of 93,000 active. AID 1499;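 active = 10 µM primary screen giving 50% or more activity, confirmed by 40% or more on retest at that dose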
# CD11b adhes inh = CD11b/CD18-fibrinogen binding inhibition; K562 CD11b/CD18 adhesion to fibrinogen, ATPlite luminescence; Mn2+ added to activate the integrin; 0.54% of 93,000 active; AID 1497; P05107+P11215; inhibition, % at 10 µM;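 active = primary inhibition of 50% or more at 10 µM, then 40% or more on retest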
# Pyk2 oligo antag = blocks oligomerization of human Pyk2 in cells. Q293 cells, Pyk2 FERM NanoBiT luminescence; hits give low values. z-score (the deposit names both 25 µM and 10 µM). 0.83% of 99,000 active. AID 1347419;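 active = Z-score of -3 or lower, scaled per plate to the spread of control and sample wells; inactive = z-score above -3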;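 note: negative z-score means lost luminescence so less FERM oligomerization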
# FAK inh = inhibitors of human focal adhesion kinase | 0.84% of 97,000 active | Q05397 | inhibition, %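 (tested at 7 µM)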 | biochemical FAK kinase activity assay; in the data active = inhibition above about 19%
# D1 allo mod = allosterically modulates the human D1 dopamine receptor; P21728; B-score at 10 µM; HEK293 D1, CRE-luciferase, dopamine EC30 potentiation; actives deviate in either direction; 5.9% of 58,000 active; AID 641;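 active = luminescence count or its row- and column-corrected plate score outside the 99.7% band of the plate's sample wells, on either side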
# D1 mod confirm = D1 receptor (human) allosteric modulation, confirmed; shares compounds with D1 allo mod; HEK293 D1 CRE-luciferase, dopamine EC30 potentiation; hits give high values; luminescence at 10 µM; 88% of 2,200 active; AID 642;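 active = luminescence in either of two replicates above the same-plate mean plus 3 SD of the low-dose dopamine control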
# D1 ag no DA = D1 (human) signaling in absence of dopamine; shares compounds with D1 allo mod; HEK293 D1 CRE-luciferase, luminescence, no dopamine; hits give high values; luminescence at 10 µM; 0.8% of 1,900 active; AID 646; in the data active = luminescence above about 3900
# Isoprot counter = alters isoproterenol CRE-luciferase response in HEK293 cells; shares compounds with D1 allo mod; HEK293 D1 CRE-luciferase, isoproterenol EC30 counter-screen; calls only at 10 µM; 63% of 2,200 active; AID 647;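 active = luminescence in either replicate above plate mean of wells with a partly effective reference agonist dose plus 3 SD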;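 note: isoproterenol raises cAMP through native beta-adrenoceptor Gs so signal bypasses D1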
# A number is an active result; i = inactive; nt = no result given; + = active, no number.
SMILES,DAT uptake mod,CD11b adhes enh,CD11b adhes inh,Pyk2 oligo antag,FAK inh,D1 allo mod,D1 mod confirm,D1 ag no DA,Isoprot counter
CCn1c(SCC(=O)Nc2sc(C)c(C)c2C#N)nnc1C(C)C,i,i,i,i,i,4.46,i,i,i
CCOC(=O)Cn1c(=O)oc2cc(S(=O)(=O)Nc3ccc(F)cc3)ccc21,i,i,i,nt,i,i,nt,nt,nt
COc1ccc(S(=O)(=O)NCc2ccco2)cc1-c1nnc2c3ccccc3c(C)nn12,i,i,i,i,i,8.61,8232,i,+
Cc1cc(C)n(-c2cc(N3CCN(S(=O)(=O)c4ccc(Cl)cc4)CC3)ccc2[N+](=O)[O-])n1,nt,i,i,nt,nt,nt,nt,nt,nt
N#CC1=C(N)N(c2ccccc2)C2=C(C(=O)CCC2)C1c1ccsc1 (configuration not stated),i,i,i,i,nt,8.34,17976,i,i
Cc1ccc2nc(-c3cc(N)cc(N)c3)oc2c1,i,nt,nt,i,i,nt,nt,nt,nt
COC(=O)c1ccc(COc2nc(C)cc(C)c2C#N)o1,i,i,i,i,i,3.59,11580,i,i
CN(C)CCCN1c2ccccc2Sc2ccc(Cl)cc21,i,nt,nt,nt,i,nt,nt,nt,nt
O=S(=O)(Nc1ccncc1)c1ccc(Cl)cc1,i,i,i,i,i,nt,nt,nt,nt
CCOc1nc(NCCc2ccc(OC)c(OC)c2)nc(NC(C)(C)CO)n1,i,nt,nt,i,i,3.24,9808,i,i
CCOc1ccc(CSC2=NCCN2)cc1Cl,i,nt,nt,i,i,i,nt,nt,nt
CCCCN(C)C(=O)c1coc(=O)c2ccccc12,i,i,i,i,i,3.06,i,nt,i
N#Cc1ccccc1Cn1c(=O)n(Cc2ccc(C(=O)NCc3ccco3)cc2)c(=O)c2sccc21,i,i,i,nt,nt,16,10644,i,+
CCOC(=O)CSC1=Nc2ccccc2C2=NC(CC(=O)NCc3ccc4c(c3)OCO4)C(=O)N12 (configuration not stated),i,i,i,i,i,i,nt,nt,nt
O=C(NC1CCCCC1)N1CCN(C(=O)c2ccco2)CC1,i,i,i,i,i,nt,nt,nt,nt
CCCc1[nH]nc2c1C1(CCN(C(=O)OCc3ccccc3)CC1)C(C#N)=C(N)O2,i,nt,nt,i,i,2.5,8040,i,+
CCN(CC)C(=O)c1sc(NC(=O)c2ccc(OC)c([N+](=O)[O-])c2)c(C#N)c1C,nt,i,i,nt,nt,nt,nt,nt,nt
Cc1cccc2cc(CN(CC3CCCO3)C(=O)c3cccnc3)c3nnnn3c12 (configuration not stated),i,i,i,i,i,5.5,15420,nt,+
CCC(=O)Nc1cccc(NC(=O)c2cc3ccccc3o2)c1,nt,i,i,i,i,5.1,3904,i,i
O=S(=O)(c1cccc(-c2nc3n(n2)Cc2ccccc2-3)c1)N1CCCCC1,i,nt,nt,i,i,nt,nt,nt,nt
CC(=O)Nc1ccccc1O,i,nt,nt,nt,nt,i,nt,nt,nt
C=CCN1C(=O)/C(=C/c2ccc(OC)cc2)S/C1=N/c1nccs1,nt,i,i,nt,nt,nt,nt,nt,nt
COc1ccc(OC)c(C2=Nn3c(nnc3C3CCCCC3)SC2)c1,i,i,i,i,i,16,17128,nt,+
Nn1c(SCC(=O)NC2CCCc3ccccc32)nnc1-c1ccc(Cl)cc1Cl (configuration not stated),nt,i,i,nt,nt,nt,nt,nt,nt
COc1cccc(NC(=O)COC(=O)c2cc(S(=O)(=O)N3CCOCC3)ccc2C)c1,i,i,i,i,i,nt,nt,nt,nt
COc1ccccc1CNC(=O)c1oc2ccc(S(=O)(=O)N3CCCC3)cc2c1C,i,i,i,i,i,30,19660,i,+
O=C(CN1CCC(NC(=O)c2ccco2)CC1)Nc1cccc2ccccc12,i,nt,nt,i,i,nt,nt,nt,nt
CCCOC(=O)c1ccc(Oc2c(-c3ccc(O)cc3O)n[nH]c2C)cc1,i,i,i,i,i,i,nt,nt,nt
CSc1ncc(Cl)c(C(=O)NCc2ccc3c(c2)OCO3)n1,i,i,i,i,i,12,16252,i,+
Cc1ccc(-c2cc(-c3ccc(F)cc3)nc(N)c2C#N)o1,i,i,i,i,i,15,26016,i,+

# Compound activity as filed in PubChem.
